In ChEMBL document CHEMBL1961873, “Compounds: GSK PKIS; Assays: Nanosyn kinase panel” (2012) one finds inhibition data, which are given here for seven compounds.

The inhibition is the change of the read-out against control, counted positive when it falls.

The target in assay [1] is MAP/microtubule affinity-regulating kinase 3 (Homo sapiens) (UniProt P27448). Particulars: at 1 µM.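 Also: reported values are averaged percent inhibition of MARK3.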
Assay [2] has as its target T1, MAP/microtubule affinity-regulating kinase 4 (Homo sapiens) (UniProt Q96L34).
T1 sequence (whole entry): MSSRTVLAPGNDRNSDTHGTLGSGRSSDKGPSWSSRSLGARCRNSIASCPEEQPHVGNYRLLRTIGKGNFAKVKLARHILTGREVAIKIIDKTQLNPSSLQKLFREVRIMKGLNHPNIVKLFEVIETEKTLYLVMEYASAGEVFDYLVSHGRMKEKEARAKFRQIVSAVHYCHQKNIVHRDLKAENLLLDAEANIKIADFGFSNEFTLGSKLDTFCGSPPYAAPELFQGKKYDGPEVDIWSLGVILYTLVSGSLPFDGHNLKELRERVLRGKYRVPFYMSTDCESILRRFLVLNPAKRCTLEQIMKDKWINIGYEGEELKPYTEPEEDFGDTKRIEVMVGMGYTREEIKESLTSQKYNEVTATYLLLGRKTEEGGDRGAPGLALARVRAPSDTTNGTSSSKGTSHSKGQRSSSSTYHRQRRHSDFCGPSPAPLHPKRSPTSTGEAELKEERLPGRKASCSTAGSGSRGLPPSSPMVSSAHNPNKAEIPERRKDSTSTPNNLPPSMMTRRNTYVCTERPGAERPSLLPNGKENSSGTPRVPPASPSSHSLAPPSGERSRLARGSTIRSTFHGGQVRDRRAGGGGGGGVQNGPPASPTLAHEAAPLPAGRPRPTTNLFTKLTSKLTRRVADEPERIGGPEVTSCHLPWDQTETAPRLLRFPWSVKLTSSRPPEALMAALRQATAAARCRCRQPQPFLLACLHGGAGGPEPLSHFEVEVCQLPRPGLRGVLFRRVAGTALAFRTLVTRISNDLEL
Conditions: at 0.1 µM.

For assay [3], the target named is T1, MAP/microtubule affinity-regulating kinase 4 (Homo sapiens). Particulars: at 1 µM.
For assay [4], the target named is Maternal embryonic leucine zipper kinase (Homo sapiens) (UniProt Q14680). Particulars: at 0.1 µM.
Assay [5] has the same target. Conditions: at 1 µM.
The target in assay [6] is MAP kinase-interacting serine/threonine-protein kinase 1 (Homo sapiens) (UniProt Q9BUB5). Conditions: at 0.1 µM.
Assay [7] shares this target. Particulars: at 1 µM.
Assay [8] deals with MAP kinase-interacting serine/threonine-protein kinase 2 (Homo sapiens) (UniProt Q9HBH9). Particulars: at 0.1 µM.
For assay [9] the target is unchanged. Particulars: at 1 µM.
Assay [10] has as its target Serine/threonine-protein kinase MARK2 (Homo sapiens) (UniProt Q7KZI7). Conditions: at 0.1 µM.
The target is the same in assay [11]. Conditions: at 1 µM.
For assay [12], the target named is PAS domain-containing serine/threonine-protein kinase (Homo sapiens) (UniProt Q96RG2). Conditions: at 0.1 µM.
Assay [13] has the same target. Particulars: at 1 µM.
Assay [14] has as its target Phosphorylase b kinase gamma catalytic chain, skeletal muscle/heart isoform (Homo sapiens) (UniProt Q16816). Conditions: at 0.1 µM.
For assay [15] the target is unchanged. Particulars: at 1 µM.
In assay [16] the target is T2, Phosphorylase b kinase gamma catalytic chain, liver/testis isoform (Homo sapiens) (UniProt P15735).
T2 sequence (whole entry): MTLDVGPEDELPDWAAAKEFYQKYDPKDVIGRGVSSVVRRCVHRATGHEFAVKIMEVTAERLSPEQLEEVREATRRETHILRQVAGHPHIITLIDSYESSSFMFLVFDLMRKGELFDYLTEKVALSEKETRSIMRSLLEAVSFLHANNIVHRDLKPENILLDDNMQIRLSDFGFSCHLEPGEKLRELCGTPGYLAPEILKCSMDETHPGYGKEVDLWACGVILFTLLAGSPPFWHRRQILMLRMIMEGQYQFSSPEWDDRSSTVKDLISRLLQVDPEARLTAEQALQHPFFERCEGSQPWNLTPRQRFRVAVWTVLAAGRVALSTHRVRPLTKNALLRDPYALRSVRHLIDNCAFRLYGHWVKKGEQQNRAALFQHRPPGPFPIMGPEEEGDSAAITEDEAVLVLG
Particulars: at 0.1 µM.

The target in assay [17] is T2, Phosphorylase b kinase gamma catalytic chain, liver/testis isoform (Homo sapiens). Particulars: at 1 µM.
Assay [18] concerns the target Serine/threonine-protein kinase pim-1 (Homo sapiens) (UniProt P11309). Conditions: at 0.1 µM.
For assay [19] the target is unchanged. Particulars: at 1 µM.
Assay [20] deals with Serine/threonine-protein kinase pim-2 (Homo sapiens) (UniProt Q9P1W9). Conditions: at 0.1 µM.
Sequence of Serine/threonine-protein kinase pim-2 (Homo sapiens) (Q9P1W9 whole entry, looked up): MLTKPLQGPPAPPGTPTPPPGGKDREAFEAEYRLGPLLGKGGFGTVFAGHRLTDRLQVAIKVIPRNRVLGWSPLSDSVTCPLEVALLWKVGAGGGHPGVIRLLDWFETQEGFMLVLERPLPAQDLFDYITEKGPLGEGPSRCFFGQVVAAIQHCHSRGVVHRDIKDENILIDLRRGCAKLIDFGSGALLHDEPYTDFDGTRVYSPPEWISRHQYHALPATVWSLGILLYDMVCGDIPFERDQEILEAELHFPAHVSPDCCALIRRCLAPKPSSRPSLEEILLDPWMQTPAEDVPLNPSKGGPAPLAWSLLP

Sequence of Maternal embryonic leucine zipper kinase (Homo sapiens) (Q14680 whole entry, looked up): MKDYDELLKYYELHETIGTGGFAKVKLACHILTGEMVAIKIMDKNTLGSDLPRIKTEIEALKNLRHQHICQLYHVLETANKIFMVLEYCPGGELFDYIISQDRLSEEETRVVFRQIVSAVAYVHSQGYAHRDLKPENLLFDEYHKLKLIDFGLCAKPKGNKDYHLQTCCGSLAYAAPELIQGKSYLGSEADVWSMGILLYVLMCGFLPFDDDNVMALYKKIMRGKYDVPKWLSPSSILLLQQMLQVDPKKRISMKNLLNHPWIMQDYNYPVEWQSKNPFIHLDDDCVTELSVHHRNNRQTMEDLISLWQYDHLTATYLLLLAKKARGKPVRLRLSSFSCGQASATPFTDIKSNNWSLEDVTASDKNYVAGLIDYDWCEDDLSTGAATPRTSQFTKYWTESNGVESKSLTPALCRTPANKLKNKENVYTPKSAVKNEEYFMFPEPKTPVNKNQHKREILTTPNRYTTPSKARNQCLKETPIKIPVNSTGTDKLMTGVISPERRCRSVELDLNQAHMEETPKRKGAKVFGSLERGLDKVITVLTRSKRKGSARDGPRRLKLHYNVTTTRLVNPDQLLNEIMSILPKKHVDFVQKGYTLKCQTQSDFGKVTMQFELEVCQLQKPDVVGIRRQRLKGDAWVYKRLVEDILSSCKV
Sequence of MAP/microtubule affinity-regulating kinase 3 (Homo sapiens) (P27448 whole entry, looked up): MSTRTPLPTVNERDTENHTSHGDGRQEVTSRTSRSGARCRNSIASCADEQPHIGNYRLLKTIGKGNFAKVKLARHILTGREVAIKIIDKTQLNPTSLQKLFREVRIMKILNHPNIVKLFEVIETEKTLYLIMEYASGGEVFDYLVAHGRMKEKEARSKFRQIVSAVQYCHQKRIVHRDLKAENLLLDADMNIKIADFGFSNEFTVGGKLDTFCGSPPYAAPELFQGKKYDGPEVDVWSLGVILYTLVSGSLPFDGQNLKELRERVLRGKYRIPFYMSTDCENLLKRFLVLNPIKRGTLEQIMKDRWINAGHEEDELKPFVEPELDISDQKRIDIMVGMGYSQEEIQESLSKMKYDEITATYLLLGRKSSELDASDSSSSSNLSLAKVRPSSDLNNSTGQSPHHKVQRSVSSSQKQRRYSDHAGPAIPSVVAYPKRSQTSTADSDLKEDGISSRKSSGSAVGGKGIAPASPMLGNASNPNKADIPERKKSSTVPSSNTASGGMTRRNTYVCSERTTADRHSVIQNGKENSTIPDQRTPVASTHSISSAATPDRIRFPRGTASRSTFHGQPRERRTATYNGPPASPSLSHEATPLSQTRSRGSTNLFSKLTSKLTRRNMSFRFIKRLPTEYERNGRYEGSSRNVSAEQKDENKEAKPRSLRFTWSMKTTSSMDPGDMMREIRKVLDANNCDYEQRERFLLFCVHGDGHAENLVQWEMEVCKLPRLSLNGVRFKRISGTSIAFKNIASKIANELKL
Sequence of Serine/threonine-protein kinase MARK2 (Homo sapiens) (Q7KZI7 whole entry): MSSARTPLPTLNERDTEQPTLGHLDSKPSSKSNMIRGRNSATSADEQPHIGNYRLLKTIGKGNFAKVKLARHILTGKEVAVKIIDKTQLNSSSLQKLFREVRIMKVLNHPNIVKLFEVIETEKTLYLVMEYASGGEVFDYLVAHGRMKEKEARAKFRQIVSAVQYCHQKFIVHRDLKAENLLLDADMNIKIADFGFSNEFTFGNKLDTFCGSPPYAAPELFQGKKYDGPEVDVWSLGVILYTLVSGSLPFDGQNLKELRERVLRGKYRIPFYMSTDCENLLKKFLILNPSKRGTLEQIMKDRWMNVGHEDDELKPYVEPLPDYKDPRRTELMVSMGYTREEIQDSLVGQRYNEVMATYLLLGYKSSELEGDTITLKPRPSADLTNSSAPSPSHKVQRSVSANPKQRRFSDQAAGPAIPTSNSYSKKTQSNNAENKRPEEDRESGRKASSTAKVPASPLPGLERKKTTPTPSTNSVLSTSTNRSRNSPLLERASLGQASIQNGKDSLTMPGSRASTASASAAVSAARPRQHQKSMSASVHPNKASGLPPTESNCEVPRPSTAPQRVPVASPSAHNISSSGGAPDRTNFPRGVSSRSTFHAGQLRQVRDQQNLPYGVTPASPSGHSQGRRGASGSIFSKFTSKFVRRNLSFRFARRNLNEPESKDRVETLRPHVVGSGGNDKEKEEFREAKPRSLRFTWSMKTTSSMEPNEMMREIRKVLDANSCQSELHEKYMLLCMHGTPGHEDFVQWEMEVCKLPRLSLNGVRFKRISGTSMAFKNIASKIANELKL
Sequence of Serine/threonine-protein kinase pim-1 (Homo sapiens) (P11309 whole entry, looked up): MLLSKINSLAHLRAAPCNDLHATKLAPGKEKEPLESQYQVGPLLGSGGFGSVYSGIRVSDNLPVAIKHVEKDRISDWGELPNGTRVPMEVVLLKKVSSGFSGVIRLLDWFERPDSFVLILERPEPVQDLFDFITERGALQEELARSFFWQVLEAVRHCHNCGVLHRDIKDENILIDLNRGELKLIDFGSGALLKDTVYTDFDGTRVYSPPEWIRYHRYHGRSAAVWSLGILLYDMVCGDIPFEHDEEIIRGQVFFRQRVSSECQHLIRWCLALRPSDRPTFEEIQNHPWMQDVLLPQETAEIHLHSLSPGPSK
Sequence of MAP kinase-interacting serine/threonine-protein kinase 2 (Homo sapiens) (Q9HBH9 whole entry, looked up): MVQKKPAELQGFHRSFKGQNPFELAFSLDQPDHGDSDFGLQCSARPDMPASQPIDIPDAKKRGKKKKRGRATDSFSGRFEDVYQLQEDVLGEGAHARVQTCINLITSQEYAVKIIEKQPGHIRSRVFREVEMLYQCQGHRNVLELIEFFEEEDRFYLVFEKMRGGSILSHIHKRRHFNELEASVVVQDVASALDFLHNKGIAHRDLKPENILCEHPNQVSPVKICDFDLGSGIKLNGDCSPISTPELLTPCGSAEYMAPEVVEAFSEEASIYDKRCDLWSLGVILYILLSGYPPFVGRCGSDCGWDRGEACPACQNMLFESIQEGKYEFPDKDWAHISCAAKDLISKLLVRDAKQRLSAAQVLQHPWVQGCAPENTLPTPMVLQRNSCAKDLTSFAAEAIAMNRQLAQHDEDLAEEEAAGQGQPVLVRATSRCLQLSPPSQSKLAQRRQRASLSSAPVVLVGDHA
Sequence of MAP kinase-interacting serine/threonine-protein kinase 1 (Homo sapiens) (Q9BUB5 whole entry, looked up): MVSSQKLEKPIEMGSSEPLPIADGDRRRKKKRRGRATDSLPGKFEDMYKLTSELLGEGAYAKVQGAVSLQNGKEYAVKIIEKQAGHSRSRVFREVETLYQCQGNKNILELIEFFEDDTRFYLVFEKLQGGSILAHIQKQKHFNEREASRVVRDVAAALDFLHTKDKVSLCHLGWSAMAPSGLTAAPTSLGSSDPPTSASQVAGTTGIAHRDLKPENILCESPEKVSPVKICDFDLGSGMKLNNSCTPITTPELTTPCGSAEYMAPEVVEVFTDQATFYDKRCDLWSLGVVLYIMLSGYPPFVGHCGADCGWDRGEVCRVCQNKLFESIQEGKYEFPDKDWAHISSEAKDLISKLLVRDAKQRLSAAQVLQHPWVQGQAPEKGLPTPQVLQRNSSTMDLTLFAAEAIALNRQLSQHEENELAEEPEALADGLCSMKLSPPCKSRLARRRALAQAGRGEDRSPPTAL
Sequence of Phosphorylase b kinase gamma catalytic chain, skeletal muscle/heart isoform (Homo sapiens) (Q16816 whole entry, looked up, canonical isoform): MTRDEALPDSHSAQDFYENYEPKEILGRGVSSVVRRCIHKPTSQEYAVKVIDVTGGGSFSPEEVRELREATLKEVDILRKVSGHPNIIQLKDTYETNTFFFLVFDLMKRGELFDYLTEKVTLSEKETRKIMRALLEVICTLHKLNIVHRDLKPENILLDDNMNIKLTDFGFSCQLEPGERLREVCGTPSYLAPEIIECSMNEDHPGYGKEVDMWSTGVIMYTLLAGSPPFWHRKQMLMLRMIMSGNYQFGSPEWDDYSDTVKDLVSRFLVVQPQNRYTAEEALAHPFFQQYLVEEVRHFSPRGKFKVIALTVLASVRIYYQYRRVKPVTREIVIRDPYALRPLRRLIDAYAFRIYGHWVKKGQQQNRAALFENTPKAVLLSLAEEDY

Take `NS(=O)(=O)c1ccc(-c2ccc3c(NC(=O)C4CC4)n[nH]c3c2)cc1`: the inhibition was found to be 5.56% in [1]; 0.63% in [2]; 2.61% in [3]; 0.83% in assay [4]; 1.42% in [5]; 4.28% in assay [6]. Besides, the inhibition in [7] stood at 17.9%; in assay [8] it was 0.71%; in assay [9], 6.29%; in assay [10], 0.75%; in assay [11], 2.59%; in assay [12], 0.57%. Further, the inhibition in assay [13] is -1.27%; in [14], -3.09%; in assay [15], 3.54%; in assay [16] it was 2.77%; in assay [17] it was 0%; in [18] it was 1.16%. Further, the values for the inhibition in assay [19] and in assay [20] were 0.95% and -0.15%, respectively.
For the compound `NC(=O)c1sc(-n2cnc3cc(C(F)(F)F)ccc32)cc1OCc1ccccc1Br`, the inhibition was 0.82% in [1]; 2.12% in assay [2]; 1.92% in assay [3]; 4.69% in [4]; 0.55% in assay [5]; 1.99% in assay [6]. Also, the inhibition in assay [7] is 2.87%; in assay [8] it was 1.3%; in assay [9], 2.88%; in [10] it was -0.02%; in assay [11], 2.11%; in assay [12], 1.33%. Further, the inhibition in assay [13] amounted to 0.96%; in [14], 0.3%; in assay [15], 5.87%; in [16] it was 2.5%; in [17] it was 3.01%; in assay [18] it was 1.18%. Further, the values for the inhibition in assay [19] and in [20] were 1.5% and -0.35%, respectively.
As to `COc1cc2c(cc1Nc1nc(Nc3ccsc3C(N)=O)c3cc[nH]c3n1)N(C(=O)CN(C)C)CCC2`, the inhibition in assay [1] stood at 4.97%; in [2], 0.47%; in [3], 0.65%; in assay [4], 1.24%; in [5] it was 11.3%; in [6], 0.63%. For the same compound, the inhibition in assay [7] was 0.17%; in [8] it was -0.68%; in assay [9], 0.28%; in assay [10] it was 2.05%; in [11], 5.44%; in assay [12] it was 0.93%. Moreover, the inhibition in assay [13] was 1.03%; in assay [14], 8.54%; in assay [15] it was 41.3%; in [16] it was -0.5%; in [17], -0.53%; in assay [18], 31.3%. The figures for the inhibition in assay [19] and in assay [20] were 79.8% and 0.47%, respectively.
Consider `COc1cccc(COc2cc(-n3cnc4ccccc43)sc2C(N)=O)c1`, for which the inhibition was 2.02% in [1]; 1.15% in assay [2]; 1% in assay [3]; -2.92% in assay [4]; -8.42% in assay [5]; 1.73% in assay [6]. Further, the inhibition was 12% in [7]; -0.04% in [8]; 6.31% in assay [9]; -2.23% in assay [10]; -1.4% in [11]; 1.11% in [12]. In addition, the inhibition in assay [13] was found to be 1.08%; in assay [14] it was 2.26%; in assay [15], 3.47%; in assay [16], 1.62%; in assay [17], 0.45%; in assay [18], 0.5%. Further, the inhibition in assay [19] was determined as 0.84%; in [20] it was 0.51%.
For the compound `CCn1c(-c2nonc2N)nc2c(C#CC(C)(C)O)ncc(OCC3CCNCC3)c21`, the inhibition in assay [1] was determined as 68.8%; in assay [2], 10.5%; in [3], 54.5%; in assay [4], 6.83%; in assay [5] it was 31.6%; in [6], 1.39%. For the same compound, the inhibition in assay [7] worked out at 9.05%; in assay [8], 0.56%; in assay [9] it was 4.38%; in [10], 11.3%; in [11], 46.5%; in assay [12], 0.98%. Besides, the inhibition in [13] worked out at 12.8%; in [14], 2.88%; in assay [15], 9.61%; in assay [16] it was 4.03%; in assay [17] it was 6.94%; in assay [18], 2.14%. Moreover, the inhibition was 17.3% in [19] and -3.05% in assay [20].
For `Cc1cc(-c2ccco2)cc(C)c1/C=C/c1cncc(-c2nn[nH]n2)c1`, the inhibition in [1] is 1.64%; in assay [2] it was 1.35%; in [3], 1.35%; in assay [4], 1.3%; in assay [5], 0.19%; in [6] it was 3.16%. Also, the inhibition in assay [7] is 29.9%; in assay [8], 4.58%; in assay [9], 35.2%; in assay [10], 1.91%; in assay [11], -0.28%; in [12] it was 1.32%. The inhibition is 1.25% in assay [13]; 3.4% in assay [14]; 4.41% in assay [15]; 1.33% in assay [16]; 1.22% in [17]; 0.14% in [18]. Further, the inhibition stood at 1.06% in assay [19] and 0.57% in assay [20].
With `NS(=O)(=O)c1ccc(N/C=C2\C(=O)Nc3ccc4ncsc4c32)cc1`, the inhibition in assay [1] is 42.9%; in [2] it was 11%; in assay [3] it was 46.3%; in [4] it was 38.6%; in assay [5] it was 89.5%; in [6], 4.69%. Further, the inhibition was 24% in assay [7]; 0.94% in assay [8]; 10.5% in assay [9]; 6.29% in assay [10]; 34.6% in assay [11]; -0.28% in [12]. Besides, the inhibition was 0.4% in [13]; 15.2% in assay [14]; 47.6% in assay [15]; 7.45% in assay [16]; 19.8% in assay [17]; 1.16% in assay [18]. For the same compound, the inhibition in assay [19] turned out to be 4.82%; in assay [20], 0.27%.
